The record followed here is ChEMBL document CHEMBL3988442, “University of Dundee, Small-Polar-MMV Screening Library” (2021).

Parameters in all cases: scale not given: direction of the effect not stated beside the values
Experiment [1] addresses Protein translocase subunit SecA (Escherichia coli (strain K12)) (UniProt P10408). Put plainly: Assay to Identify E. coli SecA ATPase Inhibitors. The conditions noted are these: 30 µM. In kind it is functional.
Experiment [2] addresses T1, Ubiquitin-activating enzyme e1, putative (Leishmania donovani (strain BPK282A1)) (UniProt E9BSI1).
T1 sequence (whole entry): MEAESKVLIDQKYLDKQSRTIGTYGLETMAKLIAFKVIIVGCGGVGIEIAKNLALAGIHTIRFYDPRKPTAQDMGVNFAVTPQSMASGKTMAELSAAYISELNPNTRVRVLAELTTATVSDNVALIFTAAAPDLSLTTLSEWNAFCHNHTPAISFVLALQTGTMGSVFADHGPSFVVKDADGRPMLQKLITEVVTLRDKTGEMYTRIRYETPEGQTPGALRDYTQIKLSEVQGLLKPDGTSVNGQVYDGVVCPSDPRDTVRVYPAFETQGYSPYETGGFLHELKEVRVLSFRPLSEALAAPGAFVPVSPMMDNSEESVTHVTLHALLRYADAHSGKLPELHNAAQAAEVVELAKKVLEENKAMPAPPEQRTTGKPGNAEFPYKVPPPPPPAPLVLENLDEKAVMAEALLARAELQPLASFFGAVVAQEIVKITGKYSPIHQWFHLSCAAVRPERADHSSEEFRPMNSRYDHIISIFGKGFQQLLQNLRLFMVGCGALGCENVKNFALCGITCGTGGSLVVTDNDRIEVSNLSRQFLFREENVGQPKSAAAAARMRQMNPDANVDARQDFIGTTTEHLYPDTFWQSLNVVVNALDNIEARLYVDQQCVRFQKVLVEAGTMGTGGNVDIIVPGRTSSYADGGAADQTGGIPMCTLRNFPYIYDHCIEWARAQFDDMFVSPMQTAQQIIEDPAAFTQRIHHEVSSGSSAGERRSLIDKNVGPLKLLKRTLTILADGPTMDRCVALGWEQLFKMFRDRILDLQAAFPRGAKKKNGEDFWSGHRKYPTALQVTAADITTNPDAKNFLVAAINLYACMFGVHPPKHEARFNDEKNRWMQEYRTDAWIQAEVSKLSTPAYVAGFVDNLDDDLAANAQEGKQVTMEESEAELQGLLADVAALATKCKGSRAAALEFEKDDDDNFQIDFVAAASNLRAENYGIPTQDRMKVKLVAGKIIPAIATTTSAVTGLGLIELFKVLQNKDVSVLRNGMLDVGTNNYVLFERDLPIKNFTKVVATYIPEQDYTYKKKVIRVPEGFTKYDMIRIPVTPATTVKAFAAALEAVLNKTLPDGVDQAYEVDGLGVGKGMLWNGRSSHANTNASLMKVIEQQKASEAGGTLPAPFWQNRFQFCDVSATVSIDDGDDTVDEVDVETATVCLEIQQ
Put plainly: Leishmania donovani Ubiquitin Activating Enzyme (LdE1). It counts as functional. The note with it: 30 µM.

Experiment [3] concerns the target AMP-activated protein kinase, AMPK (Homo sapiens) (UniProt P54646+O43741+P54619+Q9UGJ0+Q9Y478+Q13131+Q9UGI9). Put plainly: AMP-dependent Kinase enzyme assay. An in vitro enzyme assay that detects ADP turnover that is directly proportional to AMPK activity. This uses naive AMPK that is activated during the assay with MK-8722. It counts as functional. The conditions noted are these: 30 µM.

Experiment [4] concerns the target Sialic acid-binding Ig-like lectin 9 (Homo sapiens) (UniProt Q9Y336). Put plainly: Hs-Siglec9 ALPHAscreen SOP 20170721. The note with it: 10 µM. (In general: In Alpha technology, singlet oxygen from a donor bead excites a nearby acceptor bead.)
The test system of another experiment is Trypanosoma cruzi. Put plainly: Trypanosoma cruzi phosphomannomutase and mannose-1-phosphate guanylyltransferase assay. The note with it: 10 µM. In kind it is functional.
The target of experiment [5] is T2, Arginase-2, mitochondrial (Homo sapiens) (UniProt P78540).
T2 sequence (whole entry): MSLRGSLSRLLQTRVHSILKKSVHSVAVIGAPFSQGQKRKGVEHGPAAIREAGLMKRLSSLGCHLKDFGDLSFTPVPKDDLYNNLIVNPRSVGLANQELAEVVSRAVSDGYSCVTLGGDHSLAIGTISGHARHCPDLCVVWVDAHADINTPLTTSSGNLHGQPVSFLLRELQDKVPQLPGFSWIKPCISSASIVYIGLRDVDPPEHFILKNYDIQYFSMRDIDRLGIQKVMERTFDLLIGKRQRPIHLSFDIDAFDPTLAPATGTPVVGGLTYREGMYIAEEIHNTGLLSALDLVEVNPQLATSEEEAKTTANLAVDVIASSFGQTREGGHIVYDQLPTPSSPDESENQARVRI
Put plainly: in vitro enzyme assay to detect the production of urea directly proportional to the activity of Arginase II. Further: in the data most compounds retested in dose-response had high values. In kind it is functional. The note with it: 33.3 µM.

Experiment [6] deals with T3, Proteasome subunit beta (Trypanosoma cruzi) (UniProt O96673).
T3 sequence (whole entry): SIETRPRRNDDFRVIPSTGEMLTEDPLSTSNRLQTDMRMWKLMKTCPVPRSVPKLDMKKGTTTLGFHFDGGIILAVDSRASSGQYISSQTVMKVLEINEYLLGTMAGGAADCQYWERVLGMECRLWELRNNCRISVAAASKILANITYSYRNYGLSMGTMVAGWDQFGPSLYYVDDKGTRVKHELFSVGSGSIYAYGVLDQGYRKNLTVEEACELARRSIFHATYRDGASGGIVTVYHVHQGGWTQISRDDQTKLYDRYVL
Put plainly: Trypanosoma cruzi proteasome chymotrypsin-like activity (TcProtChymo) assay. Further: in the data most compounds retested in dose-response had high values. The note with it: 9.37 µM. It counts as functional.

The species entered for a further experiment is Homo sapiens. Put plainly: To identify inhibition of the IFN signalling (Jak-Stat) pathway via expression of an eGFP reporter gene under the control of an IFN-stimulated response element (ISRE) containing MxA promoter. It counts as functional. The note with it: 30 µM.
Experiment [7] addresses T4, Tyrosyl-tRNA synthetase, putative (Trypanosoma cruzi (strain CL Brener)) (UniProt Q4DSP6).
T4 sequence (whole entry): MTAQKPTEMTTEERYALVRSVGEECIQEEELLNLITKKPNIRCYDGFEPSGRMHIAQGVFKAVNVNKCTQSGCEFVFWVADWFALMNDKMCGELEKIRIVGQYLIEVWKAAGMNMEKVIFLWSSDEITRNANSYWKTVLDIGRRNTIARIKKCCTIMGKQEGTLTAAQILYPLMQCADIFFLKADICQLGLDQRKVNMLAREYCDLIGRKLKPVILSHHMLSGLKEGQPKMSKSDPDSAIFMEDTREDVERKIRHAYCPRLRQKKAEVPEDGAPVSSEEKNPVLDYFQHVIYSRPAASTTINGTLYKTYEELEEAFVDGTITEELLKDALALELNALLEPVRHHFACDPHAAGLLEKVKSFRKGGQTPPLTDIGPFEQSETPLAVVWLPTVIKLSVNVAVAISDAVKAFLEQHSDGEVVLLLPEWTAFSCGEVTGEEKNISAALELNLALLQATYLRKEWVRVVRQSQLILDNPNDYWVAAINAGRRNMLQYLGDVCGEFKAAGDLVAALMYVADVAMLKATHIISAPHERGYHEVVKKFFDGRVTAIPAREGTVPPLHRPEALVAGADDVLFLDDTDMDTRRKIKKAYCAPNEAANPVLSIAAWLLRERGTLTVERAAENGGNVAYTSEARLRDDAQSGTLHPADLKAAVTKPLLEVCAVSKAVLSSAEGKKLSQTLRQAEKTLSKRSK
Put plainly: Trypanosoma cruzi tyrosyl tRNA synthetase (TcYRS) _High Tyrosine SOP. Further: in the data most compounds retested in dose-response had high values. It counts as functional. The conditions noted are these: 30 µM.

Experiment [8] concerns the target T4, Tyrosyl-tRNA synthetase, putative (Trypanosoma cruzi (strain CL Brener)). Put plainly: Trypanosoma cruzi tyrosyl tRNA synthetase (TcYRS) SOP. In kind it is functional. The conditions noted are these: 30 µM.
For experiment [9], the target named is Chromo domain-containing protein 1 (Saccharomyces cerevisiae (strain ATCC 204508 / S288c) (Baker's yeast)) (UniProt P32657). Put plainly: ScCHD-1 Enzyme Inhibition Assay. Further: in the data most compounds retested in dose-response had high values. The conditions noted are these: 30 µM. In kind it is functional.
Chromo domain-containing protein 1 (Saccharomyces cerevisiae (strain ATCC 204508 / S288c) (Baker's yeast)), sequence (P32657 whole entry, the tested form may be a part): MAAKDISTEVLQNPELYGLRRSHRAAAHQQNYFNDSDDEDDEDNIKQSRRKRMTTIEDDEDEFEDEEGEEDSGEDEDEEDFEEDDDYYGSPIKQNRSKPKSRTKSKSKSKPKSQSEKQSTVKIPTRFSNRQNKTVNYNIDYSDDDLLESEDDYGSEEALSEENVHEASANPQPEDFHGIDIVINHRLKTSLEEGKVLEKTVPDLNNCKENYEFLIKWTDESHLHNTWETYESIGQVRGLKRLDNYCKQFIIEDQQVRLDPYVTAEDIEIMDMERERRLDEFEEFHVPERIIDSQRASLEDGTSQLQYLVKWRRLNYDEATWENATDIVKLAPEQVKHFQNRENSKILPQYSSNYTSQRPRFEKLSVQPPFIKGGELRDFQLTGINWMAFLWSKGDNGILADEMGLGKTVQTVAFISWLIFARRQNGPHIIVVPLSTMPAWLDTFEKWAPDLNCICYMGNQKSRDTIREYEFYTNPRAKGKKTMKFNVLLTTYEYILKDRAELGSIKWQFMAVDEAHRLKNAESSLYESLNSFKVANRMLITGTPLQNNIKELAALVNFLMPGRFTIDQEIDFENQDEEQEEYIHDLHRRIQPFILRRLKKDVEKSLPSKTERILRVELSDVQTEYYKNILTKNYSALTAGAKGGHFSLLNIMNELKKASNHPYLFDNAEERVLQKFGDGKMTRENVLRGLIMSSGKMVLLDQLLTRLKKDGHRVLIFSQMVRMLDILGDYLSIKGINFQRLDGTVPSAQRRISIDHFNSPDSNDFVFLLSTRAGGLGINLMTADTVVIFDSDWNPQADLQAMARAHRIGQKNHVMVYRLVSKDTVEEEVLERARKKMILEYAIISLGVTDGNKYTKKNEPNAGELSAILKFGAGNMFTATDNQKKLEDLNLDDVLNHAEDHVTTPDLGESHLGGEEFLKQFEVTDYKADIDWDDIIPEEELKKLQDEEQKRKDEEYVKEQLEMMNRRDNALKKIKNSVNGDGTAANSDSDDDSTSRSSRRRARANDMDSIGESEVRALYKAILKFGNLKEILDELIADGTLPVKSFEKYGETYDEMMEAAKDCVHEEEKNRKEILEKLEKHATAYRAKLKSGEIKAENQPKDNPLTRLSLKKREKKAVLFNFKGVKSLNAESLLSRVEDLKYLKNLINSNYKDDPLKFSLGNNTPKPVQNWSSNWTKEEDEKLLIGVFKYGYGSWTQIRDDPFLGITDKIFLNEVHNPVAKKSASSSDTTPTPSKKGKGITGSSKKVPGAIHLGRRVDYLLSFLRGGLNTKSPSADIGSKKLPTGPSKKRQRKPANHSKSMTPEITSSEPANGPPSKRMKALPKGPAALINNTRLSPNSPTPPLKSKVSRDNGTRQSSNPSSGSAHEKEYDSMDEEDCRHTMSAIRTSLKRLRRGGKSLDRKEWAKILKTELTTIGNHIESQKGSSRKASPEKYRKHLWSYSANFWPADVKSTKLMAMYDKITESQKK

For some assays here: Measured potencies and affinities stand elsewhere.

Protein translocase subunit SecA (Escherichia coli (strain K12)), sequence (P10408 whole entry): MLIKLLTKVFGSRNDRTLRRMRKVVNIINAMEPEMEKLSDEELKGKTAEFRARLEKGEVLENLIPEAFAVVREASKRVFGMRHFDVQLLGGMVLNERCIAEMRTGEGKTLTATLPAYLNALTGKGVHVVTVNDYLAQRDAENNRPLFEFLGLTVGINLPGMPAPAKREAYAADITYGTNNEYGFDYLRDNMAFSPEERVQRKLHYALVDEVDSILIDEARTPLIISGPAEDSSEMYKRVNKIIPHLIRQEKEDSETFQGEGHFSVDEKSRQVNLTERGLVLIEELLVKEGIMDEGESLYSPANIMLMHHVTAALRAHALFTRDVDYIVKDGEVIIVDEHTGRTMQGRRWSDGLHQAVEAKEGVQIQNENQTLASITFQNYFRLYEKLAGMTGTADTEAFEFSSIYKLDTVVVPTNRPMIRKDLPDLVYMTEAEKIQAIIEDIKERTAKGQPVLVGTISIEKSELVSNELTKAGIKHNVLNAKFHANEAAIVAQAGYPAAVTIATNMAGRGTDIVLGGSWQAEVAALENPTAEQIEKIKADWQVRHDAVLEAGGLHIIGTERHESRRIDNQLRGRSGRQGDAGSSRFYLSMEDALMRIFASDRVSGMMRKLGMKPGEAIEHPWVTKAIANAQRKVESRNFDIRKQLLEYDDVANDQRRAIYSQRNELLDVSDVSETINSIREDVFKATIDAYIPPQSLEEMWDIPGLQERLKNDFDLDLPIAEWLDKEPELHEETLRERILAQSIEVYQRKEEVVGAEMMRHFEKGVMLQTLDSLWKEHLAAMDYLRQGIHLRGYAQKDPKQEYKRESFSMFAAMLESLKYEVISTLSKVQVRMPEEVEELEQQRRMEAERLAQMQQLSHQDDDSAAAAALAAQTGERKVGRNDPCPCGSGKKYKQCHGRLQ
Sialic acid-binding Ig-like lectin 9 (Homo sapiens), sequence (Q9Y336 whole entry): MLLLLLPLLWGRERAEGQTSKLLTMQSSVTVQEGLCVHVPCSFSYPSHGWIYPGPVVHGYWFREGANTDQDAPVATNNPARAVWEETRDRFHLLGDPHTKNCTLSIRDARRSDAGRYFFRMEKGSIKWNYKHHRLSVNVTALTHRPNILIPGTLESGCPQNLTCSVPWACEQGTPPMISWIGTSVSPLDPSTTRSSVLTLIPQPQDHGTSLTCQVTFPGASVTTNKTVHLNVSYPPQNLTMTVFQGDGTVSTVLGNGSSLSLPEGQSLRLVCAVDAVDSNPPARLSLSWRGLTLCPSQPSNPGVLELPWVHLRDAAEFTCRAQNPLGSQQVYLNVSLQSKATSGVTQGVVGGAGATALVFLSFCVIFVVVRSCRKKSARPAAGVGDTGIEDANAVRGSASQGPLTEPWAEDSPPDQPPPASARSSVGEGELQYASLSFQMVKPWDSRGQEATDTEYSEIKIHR

For the compound `Cc1ccc(C(=O)N2CCC3(CC2)CC(c2ccccc2)C(=O)N3)cn1` (stereo not given), the Percent Effect in experiment [1] was 0.117%; in experiment [2], 18.7%; in experiment [3], -5.79%; in experiment [4] it was -1.61%; in the experiment with Trypanosoma cruzi it was 1.93%; in experiment [5] it was -48.9%. Also, the Percent Effect was 18.1% in [6]; 4.12% in the experiment listed under Homo sapiens; 1.04% in experiment [7]; 27.5% in experiment [8]; -17.9% in [9].
Regarding `Cc1noc([C@H]2COC[C@H]3CN(C(=O)Cc4ccc(F)cc4)C[C@H]32)n1`, the Percent Effect is -6.71% in experiment [1]; 10.8% in experiment [2]; -2.57% in [3]; 13.3% in experiment [4]; 3.91% with Trypanosoma cruzi; 3.75% in [5]. The Percent Effect in experiment [6] is 7.18%; in the experiment filed under Homo sapiens, -8.46%; in experiment [7], 5.94%; in [8], 11%; in experiment [9] it was -1.22%.
Regarding `CCn1ccnc1CN1CCN(CCC(=O)NC(C)(C)C)CC1C` (stereo not given), the Percent Effect in [1] is -2.88%; in [2] it was 8.11%; in experiment [3] it was -0.327%; in [4] it was 5.56%; with Trypanosoma cruzi, 3.71%; in [5] it was 10%. Besides, the Percent Effect in experiment [6] is 5.16%; in the experiment filed under Homo sapiens, 5.99%; in experiment [7], 10.9%; in [8], 15.8%; in experiment [9], -3.56%.
`Cc1nc(C2CCN(C(=O)c3ccc(=O)n(C)c3)CC2)c2sccn12`: the Percent Effect in [1] was -2.51%; in experiment [2], 4.05%; in experiment [3] it was 3.65%; in experiment [4], 3.19%; with Trypanosoma cruzi it was 1.58%; in experiment [5], -3.02%. Further, the Percent Effect was 10.4% in experiment [6]; 3.58% in the experiment listed under Homo sapiens; 3.23% in experiment [7]; 6.49% in experiment [8]; -13.8% in experiment [9].
In the case of `Cc1cnn(CC2CCCN2C(=O)c2cc3ccccc3[nH]c2=O)c1` (stereo not given), the Percent Effect in experiment [1] was -8.51%; in experiment [2] it was 7.79%; in experiment [3], -12.6%; in experiment [4] it was -10%; with Trypanosoma cruzi it was -5.97%; in experiment [5], -1.9%. The Percent Effect in experiment [6] was 8.49%; in the experiment listed under Homo sapiens, 15%; in experiment [7] it was 1.91%; in experiment [8] it was 7.06%; in [9], -15.3%.
On to `COc1cc(NC(=O)c2ccccc2F)c(C(=O)N(C)C)cc1OC`, for which the Percent Effect is 1.19% in [1]; 5.2% in experiment [2]; 0.986% in [3]; 2.38% in experiment [4]; -7.96% in the experiment on Trypanosoma cruzi; -8.28% in experiment [5]. Moreover, the Percent Effect in experiment [6] was 18.8%; in the experiment listed under Homo sapiens, -4.11%; in experiment [7] it was 3.23%; in experiment [8] it was 11.1%; in experiment [9], -2.46%.
As for `CCN1CCN(c2ncc(-c3cc(C)no3)c(-c3ccoc3C)n2)CC1`, the Percent Effect in experiment [1] was -4.09%; in [2] it was 12.2%; in [3] it was 5%; in [4], 3.93%; with Trypanosoma cruzi, 1.98%; in experiment [5], -3.48%. Further, the Percent Effect in experiment [6] was 6.4%; in the experiment listed under Homo sapiens it was -1.91%; in experiment [7] it was 2.15%; in experiment [8], 6.49%; in experiment [9] it was -24.9%.
With `COc1ccc(CN(C)CC2(O)CCN(C(=O)c3cccn3C)C2)cc1` (stereo not given), the Percent Effect in experiment [1] was -9.44%; in [2] it was -1.35%; in experiment [3], 5.12%; in experiment [4], 2.88%; with Trypanosoma cruzi, -1.78%; in experiment [5], -7.19%. Further, the Percent Effect in experiment [6] was -1.87%; in the experiment listed under Homo sapiens, 11.8%; in experiment [7], -2.15%; in [8] it was -3.9%; in experiment [9], -10.2%.
As to `Cc1ccccc1CN1CCC2(COCc3cnc(N(C)C)nc32)C1` (stereo not given), the Percent Effect was -1.75% in experiment [1]; 2.74% in experiment [2]; -2.35% in experiment [3]; 15.2% in [4]; 8.73% with Trypanosoma cruzi; -2% in experiment [5]. Moreover, the Percent Effect in experiment [6] is 8.65%; in the experiment listed under Homo sapiens it was 19.6%; in experiment [7], 9.38%; in experiment [8], 13.6%; in experiment [9] it was -2.3%.
With `CN(C)c1cc2c(nn1)CCN(C(=O)C1CCc3ccccc31)C2` (stereo not given), the Percent Effect was -6.92% in [1]; 5.06% in experiment [2]; -21.4% in experiment [3]; 3.81% in [4]; -0.283% in the experiment with Trypanosoma cruzi; 0.38% in experiment [5]. For the same compound, the Percent Effect is -1.06% in experiment [6]; 15.8% in the experiment filed under Homo sapiens; -5.42% in [7]; -8.86% in experiment [8]; -2.71% in experiment [9].
